Consider 22 molecules from publication PMC12529666, “Dysregulation of AGO2-miRNA dynamics underlies the AGO2-associated Lessel–Kreienkamp syndrome”.

Where a chain is given by its changes, count along the chain named.

The chains are these.
B1: GCGTCTTA (ssRNA)
RNA 1: GAGUUCUACAGUCCGACGAUCCCAACGCGUCUUACACCUGGAAUUCUCGGGUGCCAA
RNA 2: UGGAGUGUGACAAUGGUGUUUG
DNA 1: GATCGTCGGACTGTAGAACTC
DNA 2: TTGGCACCCGAGAATTCCA
modifications: constant regions annealed to DNA blockers; guide miR-122 5' phosphate
B2: GCGTTTTA (ssRNA)
RNA 1: B1 RNA 1 with C31U
RNA 2: UGGAGUGUGACAAUGGUGUUUG
DNA 1: GATCGTCGGACTGTAGAACTC
DNA 2: TTGGCACCCGAGAATTCCA
modifications: constant regions annealed to DNA blockers; guide miR-122 5' phosphate
B3: ACGTCCTG (ssRNA)
RNA 1: B1 RNA 1 with G27A, U32C, A34G
RNA 2: UGGAGUGUGACAAUGGUGUUUG
DNA 1: GATCGTCGGACTGTAGAACTC
DNA 2: TTGGCACCCGAGAATTCCA
modifications: constant regions annealed to DNA blockers; guide miR-122 5' phosphate
B4: GCATCCCA (ssRNA)
RNA 1: B1 RNA 1 with G29A, U32C, U33C
RNA 2: UGGAGUGUGACAAUGGUGUUUG
DNA 1: GATCGTCGGACTGTAGAACTC
DNA 2: TTGGCACCCGAGAATTCCA
modifications: constant regions annealed to DNA blockers; guide miR-122 5' phosphate
B5: GTATCCTA (ssRNA)
RNA 1: B1 RNA 1 with C28U, G29A, U32C
RNA 2: UGGAGUGUGACAAUGGUGUUUG
DNA 1: GATCGTCGGACTGTAGAACTC
DNA 2: TTGGCACCCGAGAATTCCA
modifications: constant regions annealed to DNA blockers; guide miR-122 5' phosphate
B6: GTGTCCTA (ssRNA)
RNA 1: B1 RNA 1 with C28U, U32C
RNA 2: UGGAGUGUGACAAUGGUGUUUG
DNA 1: GATCGTCGGACTGTAGAACTC
DNA 2: TTGGCACCCGAGAATTCCA
modifications: constant regions annealed to DNA blockers; guide miR-122 5' phosphate
B7: GCGTTTCG (ssRNA)
RNA 1: B1 RNA 1 with C31U, U33C, A34G
RNA 2: UGGAGUGUGACAAUGGUGUUUG
DNA 1: GATCGTCGGACTGTAGAACTC
DNA 2: TTGGCACCCGAGAATTCCA
modifications: constant regions annealed to DNA blockers; guide miR-122 5' phosphate
B8: ACGCCTTG (ssRNA)
RNA 1: B1 RNA 1 with G27A, U30C, A34G
RNA 2: UGGAGUGUGACAAUGGUGUUUG
DNA 1: GATCGTCGGACTGTAGAACTC
DNA 2: TTGGCACCCGAGAATTCCA
modifications: constant regions annealed to DNA blockers; guide miR-122 5' phosphate
B9: GTGCCCTA (ssRNA)
RNA 1: B1 RNA 1 with C28U, U30C, U32C
RNA 2: UGGAGUGUGACAAUGGUGUUUG
DNA 1: GATCGTCGGACTGTAGAACTC
DNA 2: TTGGCACCCGAGAATTCCA
modifications: constant regions annealed to DNA blockers; guide miR-122 5' phosphate
B10: GTGTTTTA (ssRNA)
RNA 1: B1 RNA 1 with C28U, C31U
RNA 2: UGGAGUGUGACAAUGGUGUUUG
DNA 1: GATCGTCGGACTGTAGAACTC
DNA 2: TTGGCACCCGAGAATTCCA
modifications: constant regions annealed to DNA blockers; guide miR-122 5' phosphate
B11: GTGCCTTG (ssRNA)
RNA 1: B1 RNA 1 with C28U, U30C, A34G
RNA 2: UGGAGUGUGACAAUGGUGUUUG
DNA 1: GATCGTCGGACTGTAGAACTC
DNA 2: TTGGCACCCGAGAATTCCA
modifications: constant regions annealed to DNA blockers; guide miR-122 5' phosphate
B12: ATGCCCCG (ssRNA)
RNA 1: B1 RNA 1 with G27A, C28U, U30C, U32C, U33C, A34G
RNA 2: UGGAGUGUGACAAUGGUGUUUG
DNA 1: GATCGTCGGACTGTAGAACTC
DNA 2: TTGGCACCCGAGAATTCCA
modifications: constant regions annealed to DNA blockers; guide miR-122 5' phosphate
B13: ACGTCTCG (ssRNA)
RNA 1: B1 RNA 1 with G27A, U33C, A34G
RNA 2: UGGAGUGUGACAAUGGUGUUUG
DNA 1: GATCGTCGGACTGTAGAACTC
DNA 2: TTGGCACCCGAGAATTCCA
modifications: constant regions annealed to DNA blockers; guide miR-122 5' phosphate
B14: GCACCCTA (ssRNA)
RNA 1: B1 RNA 1 with G29A, U30C, U32C
RNA 2: UGGAGUGUGACAAUGGUGUUUG
DNA 1: GATCGTCGGACTGTAGAACTC
DNA 2: TTGGCACCCGAGAATTCCA
modifications: constant regions annealed to DNA blockers; guide miR-122 5' phosphate
B15: ATATCTTG (ssRNA)
RNA 1: B1 RNA 1 with G27A, C28U, G29A, A34G
RNA 2: UGGAGUGUGACAAUGGUGUUUG
DNA 1: GATCGTCGGACTGTAGAACTC
DNA 2: TTGGCACCCGAGAATTCCA
modifications: constant regions annealed to DNA blockers; guide miR-122 5' phosphate
B16: ATGCCTTA (ssRNA)
RNA 1: B1 RNA 1 with G27A, C28U, U30C
RNA 2: UGGAGUGUGACAAUGGUGUUUG
DNA 1: GATCGTCGGACTGTAGAACTC
DNA 2: TTGGCACCCGAGAATTCCA
modifications: constant regions annealed to DNA blockers; guide miR-122 5' phosphate
B17: GCACCTCG (ssRNA)
RNA 1: B1 RNA 1 with G29A, U30C, U33C, A34G
RNA 2: UGGAGUGUGACAAUGGUGUUUG
DNA 1: GATCGTCGGACTGTAGAACTC
DNA 2: TTGGCACCCGAGAATTCCA
modifications: constant regions annealed to DNA blockers; guide miR-122 5' phosphate
B18: ACGTTCTA (ssRNA)
RNA 1: B1 RNA 1 with G27A, C31U, U32C
RNA 2: UGGAGUGUGACAAUGGUGUUUG
DNA 1: GATCGTCGGACTGTAGAACTC
DNA 2: TTGGCACCCGAGAATTCCA
modifications: constant regions annealed to DNA blockers; guide miR-122 5' phosphate
B19: GTGTTTCA (ssRNA)
RNA 1: B1 RNA 1 with C28U, C31U, U33C
RNA 2: UGGAGUGUGACAAUGGUGUUUG
DNA 1: GATCGTCGGACTGTAGAACTC
DNA 2: TTGGCACCCGAGAATTCCA
modifications: constant regions annealed to DNA blockers; guide miR-122 5' phosphate
B20: ATGTTTTG (ssRNA)
RNA 1: B1 RNA 1 with G27A, C28U, C31U, A34G
RNA 2: UGGAGUGUGACAAUGGUGUUUG
DNA 1: GATCGTCGGACTGTAGAACTC
DNA 2: TTGGCACCCGAGAATTCCA
modifications: constant regions annealed to DNA blockers; guide miR-122 5' phosphate
B21: GTACTTTA (ssRNA)
RNA 1: B1 RNA 1 with C28U, G29A, U30C, C31U
RNA 2: UGGAGUGUGACAAUGGUGUUUG
DNA 1: GATCGTCGGACTGTAGAACTC
DNA 2: TTGGCACCCGAGAATTCCA
modifications: constant regions annealed to DNA blockers; guide miR-122 5' phosphate
B22: GCGCCTCG (ssRNA)
RNA 1: B1 RNA 1 with U30C, U33C, A34G
RNA 2: UGGAGUGUGACAAUGGUGUUUG
DNA 1: GATCGTCGGACTGTAGAACTC
DNA 2: TTGGCACCCGAGAATTCCA
modifications: constant regions annealed to DNA blockers; guide miR-122 5' phosphate

AGO2 T357M, sequence (Q9UKV8 whole entry T357M/S387D/S824A/S828D/S831D/S834A): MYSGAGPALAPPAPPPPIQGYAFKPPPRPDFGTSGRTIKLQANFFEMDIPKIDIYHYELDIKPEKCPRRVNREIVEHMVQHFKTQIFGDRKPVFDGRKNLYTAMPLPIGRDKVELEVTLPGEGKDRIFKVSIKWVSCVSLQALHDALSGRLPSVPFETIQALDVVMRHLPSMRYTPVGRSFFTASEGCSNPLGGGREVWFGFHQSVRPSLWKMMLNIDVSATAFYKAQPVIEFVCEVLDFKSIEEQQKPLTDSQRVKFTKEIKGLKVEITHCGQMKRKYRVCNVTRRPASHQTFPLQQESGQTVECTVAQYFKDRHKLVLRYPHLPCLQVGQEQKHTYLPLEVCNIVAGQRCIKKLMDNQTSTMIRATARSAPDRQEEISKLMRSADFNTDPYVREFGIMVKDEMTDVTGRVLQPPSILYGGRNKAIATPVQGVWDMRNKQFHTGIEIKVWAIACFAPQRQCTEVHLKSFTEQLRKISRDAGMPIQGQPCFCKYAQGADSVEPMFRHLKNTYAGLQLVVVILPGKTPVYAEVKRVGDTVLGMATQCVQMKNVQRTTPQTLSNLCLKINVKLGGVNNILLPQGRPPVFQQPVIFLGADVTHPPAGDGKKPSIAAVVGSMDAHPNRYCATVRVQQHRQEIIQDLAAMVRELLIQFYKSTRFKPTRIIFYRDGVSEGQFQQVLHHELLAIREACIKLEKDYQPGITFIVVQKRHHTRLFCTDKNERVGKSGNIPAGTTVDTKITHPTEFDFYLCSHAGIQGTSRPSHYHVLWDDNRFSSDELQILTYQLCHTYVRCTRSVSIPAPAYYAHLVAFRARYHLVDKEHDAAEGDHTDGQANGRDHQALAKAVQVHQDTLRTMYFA
AGO2 L192P, sequence (Q9UKV8 whole entry L192P/S387D/S824A/S828D/S831D/S834A): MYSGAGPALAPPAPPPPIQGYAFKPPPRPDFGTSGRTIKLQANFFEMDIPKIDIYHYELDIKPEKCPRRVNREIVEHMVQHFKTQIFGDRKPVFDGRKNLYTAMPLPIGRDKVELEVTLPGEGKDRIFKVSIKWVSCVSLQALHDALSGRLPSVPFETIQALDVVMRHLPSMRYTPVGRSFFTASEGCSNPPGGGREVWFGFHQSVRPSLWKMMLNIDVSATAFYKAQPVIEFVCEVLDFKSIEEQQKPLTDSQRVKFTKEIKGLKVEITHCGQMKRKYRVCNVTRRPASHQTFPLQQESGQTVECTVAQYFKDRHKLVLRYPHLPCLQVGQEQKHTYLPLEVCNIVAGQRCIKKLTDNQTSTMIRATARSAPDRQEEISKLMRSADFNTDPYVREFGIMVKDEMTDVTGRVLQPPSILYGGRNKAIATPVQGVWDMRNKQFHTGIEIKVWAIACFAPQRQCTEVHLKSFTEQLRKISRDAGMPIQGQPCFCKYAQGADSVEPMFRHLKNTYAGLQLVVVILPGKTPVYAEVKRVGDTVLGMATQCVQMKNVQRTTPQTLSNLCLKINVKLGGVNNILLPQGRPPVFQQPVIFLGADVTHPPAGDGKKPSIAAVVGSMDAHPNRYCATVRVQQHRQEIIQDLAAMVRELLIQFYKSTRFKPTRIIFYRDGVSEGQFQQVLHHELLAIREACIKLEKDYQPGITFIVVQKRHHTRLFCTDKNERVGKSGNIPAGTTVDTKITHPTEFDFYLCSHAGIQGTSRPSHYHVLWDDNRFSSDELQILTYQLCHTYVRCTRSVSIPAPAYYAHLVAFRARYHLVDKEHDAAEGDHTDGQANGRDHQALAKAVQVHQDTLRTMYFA
AGO2 A367P, sequence (Q9UKV8 whole entry A367P/S387D/S824A/S828D/S831D/S834A): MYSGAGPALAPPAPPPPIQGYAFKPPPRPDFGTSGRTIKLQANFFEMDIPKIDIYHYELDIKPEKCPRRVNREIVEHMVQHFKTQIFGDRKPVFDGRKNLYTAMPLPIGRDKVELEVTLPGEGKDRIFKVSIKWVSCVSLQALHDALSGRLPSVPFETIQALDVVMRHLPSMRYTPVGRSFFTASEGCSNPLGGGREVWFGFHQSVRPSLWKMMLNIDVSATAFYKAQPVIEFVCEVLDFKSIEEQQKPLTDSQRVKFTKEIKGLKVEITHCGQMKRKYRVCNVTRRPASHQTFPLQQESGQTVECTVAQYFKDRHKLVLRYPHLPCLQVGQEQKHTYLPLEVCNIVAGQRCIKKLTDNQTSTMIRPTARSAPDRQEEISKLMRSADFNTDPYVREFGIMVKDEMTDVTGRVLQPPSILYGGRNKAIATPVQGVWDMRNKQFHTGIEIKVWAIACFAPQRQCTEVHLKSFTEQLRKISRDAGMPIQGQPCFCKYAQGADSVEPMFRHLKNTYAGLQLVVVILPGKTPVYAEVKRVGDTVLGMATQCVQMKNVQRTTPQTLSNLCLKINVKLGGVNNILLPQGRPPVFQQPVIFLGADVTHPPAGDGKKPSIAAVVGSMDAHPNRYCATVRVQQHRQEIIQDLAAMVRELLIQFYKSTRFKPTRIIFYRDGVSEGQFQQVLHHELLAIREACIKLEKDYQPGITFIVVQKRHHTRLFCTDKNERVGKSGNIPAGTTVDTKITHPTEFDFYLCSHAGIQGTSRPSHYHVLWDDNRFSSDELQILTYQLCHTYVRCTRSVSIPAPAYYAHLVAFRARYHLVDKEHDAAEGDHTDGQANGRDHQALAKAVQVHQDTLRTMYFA
AGO2 F182del, sequence (Q9UKV8 other isoform, or with tags, fused parts or gaps S387D;S824A;S828D;S831D;S834A;del182-182): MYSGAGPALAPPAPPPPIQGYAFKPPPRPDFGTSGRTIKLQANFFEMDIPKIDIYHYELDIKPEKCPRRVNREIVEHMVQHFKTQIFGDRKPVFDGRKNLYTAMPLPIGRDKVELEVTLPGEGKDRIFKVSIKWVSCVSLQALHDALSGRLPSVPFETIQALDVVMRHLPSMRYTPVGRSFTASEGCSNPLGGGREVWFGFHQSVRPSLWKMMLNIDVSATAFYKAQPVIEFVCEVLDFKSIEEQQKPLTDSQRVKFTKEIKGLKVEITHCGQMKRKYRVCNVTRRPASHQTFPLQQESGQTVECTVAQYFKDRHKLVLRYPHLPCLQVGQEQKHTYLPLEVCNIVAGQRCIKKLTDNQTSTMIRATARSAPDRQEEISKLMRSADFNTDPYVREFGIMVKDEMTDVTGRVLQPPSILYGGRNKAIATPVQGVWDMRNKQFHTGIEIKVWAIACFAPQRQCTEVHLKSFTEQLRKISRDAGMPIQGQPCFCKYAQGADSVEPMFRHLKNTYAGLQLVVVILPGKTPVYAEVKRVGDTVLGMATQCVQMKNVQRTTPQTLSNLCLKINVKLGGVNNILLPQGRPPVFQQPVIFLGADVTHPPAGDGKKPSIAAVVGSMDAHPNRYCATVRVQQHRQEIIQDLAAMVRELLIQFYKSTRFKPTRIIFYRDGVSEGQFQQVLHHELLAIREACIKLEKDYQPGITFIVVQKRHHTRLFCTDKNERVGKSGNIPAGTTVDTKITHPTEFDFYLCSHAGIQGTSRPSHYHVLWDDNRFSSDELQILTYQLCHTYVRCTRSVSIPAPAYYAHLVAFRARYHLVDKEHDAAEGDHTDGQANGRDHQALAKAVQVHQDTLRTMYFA

One assay concerns the target AGO2 L192P (Homo sapiens, UniProt Q9UKV8 1-859, L192P;S387D;S824A;S828D;S831D;S834A). Briefly: RNA Bind-n-Seq (nitrocellulose filter binding and sequencing); miR-122 guide loaded in AGO2; 60 min incubation; 30 mM Tris pH 8.0, 100 mM potassium acetate, 2 mM magnesium acetate, 0.5 mM TCEP, 0.005% NP-40, 0.01 mg/ml yeast tRNA; 3 nM AGO2-miR-122, 100 nM RNA library; 60; high values mean tight binding. As to conditions: protein: recombinant; tags: His6 (N-terminal, pFastBac HTA). A digest of the protocol:
(§1)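 His-tagged AGO2 was expressed in Sf9 insect cells by baculovirus, loaded with a synthetic guide RNA, and purified by Ni-NTA and a biotinylated capture oligo. Bound RNA was extracted, reverse-transcribed, barcode-amplified and Illumina-sequenced. Fold enrichment is each sequence's read fraction divided by its input-library read fraction.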
Take B1: the binding signal is 0.473 fold enrichment over input.

With B2, the binding signal is 0.484 fold enrichment over input.

On to B3, for which the binding signal was 0.312 fold enrichment over input.

For the molecule B4, the binding signal is 0.48 fold enrichment over input.

With B5, the binding signal is 0.448 fold enrichment over input.

As for B6, the binding signal was 0.451 fold enrichment over input.

Consider B7, for which the binding signal was 0.361 fold enrichment over input.

In the case of B8, the binding signal was 0.367 fold enrichment over input.

Turning to B9, the binding signal was 0.458 fold enrichment over input.

As for B10, the binding signal is 0.467 fold enrichment over input.

Take B11: the binding signal is 0.422 fold enrichment over input.

Turning to B12, the binding signal is 0.377 fold enrichment over input.

On to B13, for which the binding signal is 0.32 fold enrichment over input.

B14: the binding signal was 0.515 fold enrichment over input.

Take B15: the binding signal was 0.409 fold enrichment over input.

For the molecule B16, the binding signal was 0.434 fold enrichment over input.

As for B17, the binding signal was 0.381 fold enrichment over input.

B18: the binding signal was 0.434 fold enrichment over input.

Turning to B19, the binding signal is 0.477 fold enrichment over input.

As for B20, the binding signal was 0.387 fold enrichment over input.

Take B21: the binding signal is 0.446 fold enrichment over input.

As to B22, the binding signal was 0.37 fold enrichment over input.

The next assay concerns the target AGO2 A367P (Homo sapiens, UniProt Q9UKV8 1-859, A367P;S387D;S824A;S828D;S831D;S834A). The description is as above. As to conditions: protein: recombinant; tags: His6 (N-terminal, pFastBac HTA). A digest of the protocol:
as §1
On to B1, for which the binding signal was 0.2 fold enrichment over input.

On to B2, for which the binding signal was 0.173 fold enrichment over input.

Regarding B3, the binding signal was 0.143 fold enrichment over input.

With B4, the binding signal was 0.201 fold enrichment over input.

Consider B5, for which the binding signal was 0.17 fold enrichment over input.

For the molecule B6, the binding signal is 0.158 fold enrichment over input.

With B7, the binding signal was 0.139 fold enrichment over input.

Consider B8, for which the binding signal is 0.164 fold enrichment over input.

Take B9: the binding signal was 0.188 fold enrichment over input.

With B10, the binding signal is 0.167 fold enrichment over input.

On to B11, for which the binding signal was 0.159 fold enrichment over input.

Turning to B12, the binding signal is 0.134 fold enrichment over input.

In the case of B13, the binding signal is 0.146 fold enrichment over input.

For B14, the binding signal was 0.214 fold enrichment over input.

As to B15, the binding signal is 0.138 fold enrichment over input.

Regarding B16, the binding signal was 0.179 fold enrichment over input.

Regarding B17, the binding signal was 0.15 fold enrichment over input.

For the molecule B18, the binding signal was 0.184 fold enrichment over input.

For B19, the binding signal is 0.178 fold enrichment over input.

For B20, the binding signal was 0.134 fold enrichment over input.

For B21, the binding signal is 0.161 fold enrichment over input.

On to B22, for which the binding signal is 0.145 fold enrichment over input.

In a further assay the target is AGO2 T357M (Homo sapiens, UniProt Q9UKV8 1-859, T357M;S387D;S824A;S828D;S831D;S834A). The description is as above. As to conditions: protein: recombinant; tags: His6 (N-terminal, pFastBac HTA). An outline of the steps:
as §1
Consider B1, for which the binding signal is 0.656 fold enrichment over input.

As to B2, the binding signal was 0.582 fold enrichment over input.

As for B3, the binding signal was 0.434 fold enrichment over input.

For the molecule B4, the binding signal was 0.628 fold enrichment over input.

Regarding B5, the binding signal was 0.563 fold enrichment over input.

On to B6, for which the binding signal is 0.528 fold enrichment over input.

B7: the binding signal was 0.534 fold enrichment over input.

Turning to B8, the binding signal was 0.54 fold enrichment over input.

On to B9, for which the binding signal was 0.663 fold enrichment over input.

Turning to B10, the binding signal is 0.565 fold enrichment over input.

Turning to B11, the binding signal is 0.548 fold enrichment over input.

On to B12, for which the binding signal was 0.489 fold enrichment over input.

For B13, the binding signal is 0.421 fold enrichment over input.

Turning to B14, the binding signal is 0.601 fold enrichment over input.

Regarding B15, the binding signal is 0.513 fold enrichment over input.

Consider B16, for which the binding signal was 0.617 fold enrichment over input.

For the molecule B17, the binding signal is 0.508 fold enrichment over input.

Regarding B18, the binding signal was 0.53 fold enrichment over input.

For B19, the binding signal was 0.587 fold enrichment over input.

Regarding B20, the binding signal is 0.541 fold enrichment over input.

For the molecule B21, the binding signal is 0.636 fold enrichment over input.

For the molecule B22, the binding signal is 0.55 fold enrichment over input.

The target of the next assay is AGO2 F182del (Homo sapiens, UniProt Q9UKV8 1-859, S387D;S824A;S828D;S831D;S834A;del182-182). The assay is described as above. As to conditions: protein: recombinant; tags: His6 (N-terminal, pFastBac HTA). An outline of the steps:
as §1
Take B4: the binding signal is 0.282 fold enrichment over input.

Turning to B5, the binding signal is 0.121 fold enrichment over input.

B14: the binding signal is 0.327 fold enrichment over input.

For B18, the binding signal was 0.195 fold enrichment over input.
